From the supplement of paper PMC11732987, “Enantioselective OTUD7B fragment discovery through chemoproteomics screening and high-throughput optimisation” (Communications Chemistry, 2025)

Legend:
Assay in all cases: log2 ratio of Biotin-Ahx-Ub-VS probe labelling (fragment/DMSO); higher = less target engagement (more negative = stronger competition), active = hit call of the paper (q ≤ 0.05, log2 ratio ≤ -1)
Settings in all cases: compound concentration: 200 uM; treatment time: 3 h
[1] = biological target: T1, USP19 (UniProt O94966)
T1 sequence (whole entry): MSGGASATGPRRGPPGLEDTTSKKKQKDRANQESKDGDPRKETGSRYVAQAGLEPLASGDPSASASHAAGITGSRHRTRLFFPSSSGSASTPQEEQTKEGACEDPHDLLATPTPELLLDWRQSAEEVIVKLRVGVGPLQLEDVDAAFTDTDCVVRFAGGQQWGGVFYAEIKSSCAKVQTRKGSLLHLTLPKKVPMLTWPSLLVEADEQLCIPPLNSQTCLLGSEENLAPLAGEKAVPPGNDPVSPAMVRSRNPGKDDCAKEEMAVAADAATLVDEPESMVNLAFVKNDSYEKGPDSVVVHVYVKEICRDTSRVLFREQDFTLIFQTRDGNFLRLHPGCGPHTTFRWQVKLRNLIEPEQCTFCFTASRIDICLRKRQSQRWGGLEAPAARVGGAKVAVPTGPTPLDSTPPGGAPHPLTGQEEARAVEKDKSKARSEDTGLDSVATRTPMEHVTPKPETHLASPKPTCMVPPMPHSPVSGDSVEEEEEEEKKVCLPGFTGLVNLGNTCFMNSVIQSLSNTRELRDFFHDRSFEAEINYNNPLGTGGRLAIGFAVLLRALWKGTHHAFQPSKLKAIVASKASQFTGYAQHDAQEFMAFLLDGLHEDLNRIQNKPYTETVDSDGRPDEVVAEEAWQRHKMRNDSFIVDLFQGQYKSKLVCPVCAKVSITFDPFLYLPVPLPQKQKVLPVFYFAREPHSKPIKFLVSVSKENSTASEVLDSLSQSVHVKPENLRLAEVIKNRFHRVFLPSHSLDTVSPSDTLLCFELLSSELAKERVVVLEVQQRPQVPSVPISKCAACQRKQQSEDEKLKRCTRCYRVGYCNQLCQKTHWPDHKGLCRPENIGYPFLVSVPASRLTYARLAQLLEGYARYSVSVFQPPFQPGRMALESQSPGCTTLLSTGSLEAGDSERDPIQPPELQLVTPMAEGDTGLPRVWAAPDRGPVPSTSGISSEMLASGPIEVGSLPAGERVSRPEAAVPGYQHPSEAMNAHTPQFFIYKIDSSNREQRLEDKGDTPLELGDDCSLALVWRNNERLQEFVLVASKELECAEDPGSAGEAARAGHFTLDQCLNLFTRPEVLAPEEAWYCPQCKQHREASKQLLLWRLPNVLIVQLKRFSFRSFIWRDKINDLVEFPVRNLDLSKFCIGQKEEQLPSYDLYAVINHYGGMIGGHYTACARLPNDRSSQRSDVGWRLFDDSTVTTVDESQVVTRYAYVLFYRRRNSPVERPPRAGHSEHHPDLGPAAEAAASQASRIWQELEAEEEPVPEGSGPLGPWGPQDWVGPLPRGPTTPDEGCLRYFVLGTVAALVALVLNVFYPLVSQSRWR
Procedure, shortened: (§1)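 Average log2 ratios of fragment over vehicle were obtained by unpaired t-test from global-median-normalised Spectronaut label-free quantities. Proteins with ≥2 unique peptides were included. HEK293T lysate (495 µg per sample) was treated in triplicate with fragment at 200 µM or vehicle for 3 h, then with Biotin-Ahx-Ub-VS at 0.5 µM final for 1 h, and labelled DUBs were NeutrAvidin-enriched and run by diaPASEF LC-MS/MS.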

[2] = biological target: USP24 (UniProt Q9UPU5)
Sequence of USP24 (Q9UPU5 whole entry): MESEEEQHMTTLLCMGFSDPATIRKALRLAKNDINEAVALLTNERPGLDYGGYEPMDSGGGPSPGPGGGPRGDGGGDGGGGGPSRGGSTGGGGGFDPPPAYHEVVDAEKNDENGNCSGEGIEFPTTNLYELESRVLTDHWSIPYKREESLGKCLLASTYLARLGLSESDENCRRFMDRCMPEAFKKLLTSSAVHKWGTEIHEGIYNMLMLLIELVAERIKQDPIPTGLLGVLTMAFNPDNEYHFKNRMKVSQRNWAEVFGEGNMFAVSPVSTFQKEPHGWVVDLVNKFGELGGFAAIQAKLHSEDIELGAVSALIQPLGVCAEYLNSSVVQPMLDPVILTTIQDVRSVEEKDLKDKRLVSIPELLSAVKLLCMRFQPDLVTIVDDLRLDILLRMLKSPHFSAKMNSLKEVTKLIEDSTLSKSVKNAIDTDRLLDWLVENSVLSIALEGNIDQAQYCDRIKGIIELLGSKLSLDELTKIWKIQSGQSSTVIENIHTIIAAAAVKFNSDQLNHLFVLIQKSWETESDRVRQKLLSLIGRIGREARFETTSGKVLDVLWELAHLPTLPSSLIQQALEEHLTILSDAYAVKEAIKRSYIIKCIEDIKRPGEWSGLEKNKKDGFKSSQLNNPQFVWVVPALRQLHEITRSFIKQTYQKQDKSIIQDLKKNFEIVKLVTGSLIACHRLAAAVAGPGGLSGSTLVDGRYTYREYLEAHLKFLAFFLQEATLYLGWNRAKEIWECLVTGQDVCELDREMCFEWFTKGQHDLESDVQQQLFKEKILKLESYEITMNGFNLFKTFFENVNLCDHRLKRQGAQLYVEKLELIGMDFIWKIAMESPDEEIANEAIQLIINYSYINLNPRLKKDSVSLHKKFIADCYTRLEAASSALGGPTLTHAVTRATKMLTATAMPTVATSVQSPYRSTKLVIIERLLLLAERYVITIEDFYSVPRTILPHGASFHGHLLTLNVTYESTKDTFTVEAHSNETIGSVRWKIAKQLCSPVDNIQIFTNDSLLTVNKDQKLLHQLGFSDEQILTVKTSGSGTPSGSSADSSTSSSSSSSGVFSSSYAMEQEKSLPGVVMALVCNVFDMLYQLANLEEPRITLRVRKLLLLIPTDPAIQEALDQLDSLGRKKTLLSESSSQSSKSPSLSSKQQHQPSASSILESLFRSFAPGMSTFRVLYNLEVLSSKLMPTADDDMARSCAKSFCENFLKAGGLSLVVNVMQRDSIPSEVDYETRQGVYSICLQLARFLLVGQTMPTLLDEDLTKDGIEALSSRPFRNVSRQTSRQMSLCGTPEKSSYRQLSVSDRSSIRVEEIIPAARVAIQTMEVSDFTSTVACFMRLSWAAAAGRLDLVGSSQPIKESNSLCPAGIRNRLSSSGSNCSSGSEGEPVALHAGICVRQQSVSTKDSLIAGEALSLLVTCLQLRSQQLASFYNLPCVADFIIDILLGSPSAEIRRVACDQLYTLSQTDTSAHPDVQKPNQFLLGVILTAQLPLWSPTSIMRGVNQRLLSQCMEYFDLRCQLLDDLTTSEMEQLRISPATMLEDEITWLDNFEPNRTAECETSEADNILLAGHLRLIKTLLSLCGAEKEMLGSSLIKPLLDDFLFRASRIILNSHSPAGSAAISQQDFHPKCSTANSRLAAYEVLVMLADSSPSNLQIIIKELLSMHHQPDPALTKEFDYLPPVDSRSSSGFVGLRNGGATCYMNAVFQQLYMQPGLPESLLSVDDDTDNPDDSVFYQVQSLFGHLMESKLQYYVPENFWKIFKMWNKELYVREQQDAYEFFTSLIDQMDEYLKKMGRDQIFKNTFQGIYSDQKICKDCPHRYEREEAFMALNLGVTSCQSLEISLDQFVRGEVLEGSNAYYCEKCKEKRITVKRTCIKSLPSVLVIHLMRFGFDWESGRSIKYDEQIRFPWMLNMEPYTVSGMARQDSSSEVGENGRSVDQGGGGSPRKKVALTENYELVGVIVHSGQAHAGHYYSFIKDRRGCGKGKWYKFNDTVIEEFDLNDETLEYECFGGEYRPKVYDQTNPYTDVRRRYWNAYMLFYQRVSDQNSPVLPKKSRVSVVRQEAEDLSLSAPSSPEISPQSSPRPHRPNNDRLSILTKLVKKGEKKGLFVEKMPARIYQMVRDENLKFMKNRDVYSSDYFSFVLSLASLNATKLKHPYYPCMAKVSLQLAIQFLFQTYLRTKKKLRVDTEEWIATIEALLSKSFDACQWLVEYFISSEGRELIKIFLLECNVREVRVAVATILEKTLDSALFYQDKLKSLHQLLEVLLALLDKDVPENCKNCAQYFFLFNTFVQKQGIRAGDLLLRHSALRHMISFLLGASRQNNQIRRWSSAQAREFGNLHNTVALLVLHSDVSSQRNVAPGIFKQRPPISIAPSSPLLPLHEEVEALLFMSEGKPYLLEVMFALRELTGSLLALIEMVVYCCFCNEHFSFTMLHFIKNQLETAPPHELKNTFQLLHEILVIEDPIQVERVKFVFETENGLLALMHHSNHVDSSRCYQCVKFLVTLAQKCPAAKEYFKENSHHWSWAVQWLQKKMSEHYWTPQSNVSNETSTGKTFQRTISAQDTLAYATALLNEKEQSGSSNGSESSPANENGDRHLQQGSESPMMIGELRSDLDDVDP
Procedure, shortened: as §1

[3] = biological target: T2, USP25 (UniProt Q9UHP3)
T2 sequence (whole entry): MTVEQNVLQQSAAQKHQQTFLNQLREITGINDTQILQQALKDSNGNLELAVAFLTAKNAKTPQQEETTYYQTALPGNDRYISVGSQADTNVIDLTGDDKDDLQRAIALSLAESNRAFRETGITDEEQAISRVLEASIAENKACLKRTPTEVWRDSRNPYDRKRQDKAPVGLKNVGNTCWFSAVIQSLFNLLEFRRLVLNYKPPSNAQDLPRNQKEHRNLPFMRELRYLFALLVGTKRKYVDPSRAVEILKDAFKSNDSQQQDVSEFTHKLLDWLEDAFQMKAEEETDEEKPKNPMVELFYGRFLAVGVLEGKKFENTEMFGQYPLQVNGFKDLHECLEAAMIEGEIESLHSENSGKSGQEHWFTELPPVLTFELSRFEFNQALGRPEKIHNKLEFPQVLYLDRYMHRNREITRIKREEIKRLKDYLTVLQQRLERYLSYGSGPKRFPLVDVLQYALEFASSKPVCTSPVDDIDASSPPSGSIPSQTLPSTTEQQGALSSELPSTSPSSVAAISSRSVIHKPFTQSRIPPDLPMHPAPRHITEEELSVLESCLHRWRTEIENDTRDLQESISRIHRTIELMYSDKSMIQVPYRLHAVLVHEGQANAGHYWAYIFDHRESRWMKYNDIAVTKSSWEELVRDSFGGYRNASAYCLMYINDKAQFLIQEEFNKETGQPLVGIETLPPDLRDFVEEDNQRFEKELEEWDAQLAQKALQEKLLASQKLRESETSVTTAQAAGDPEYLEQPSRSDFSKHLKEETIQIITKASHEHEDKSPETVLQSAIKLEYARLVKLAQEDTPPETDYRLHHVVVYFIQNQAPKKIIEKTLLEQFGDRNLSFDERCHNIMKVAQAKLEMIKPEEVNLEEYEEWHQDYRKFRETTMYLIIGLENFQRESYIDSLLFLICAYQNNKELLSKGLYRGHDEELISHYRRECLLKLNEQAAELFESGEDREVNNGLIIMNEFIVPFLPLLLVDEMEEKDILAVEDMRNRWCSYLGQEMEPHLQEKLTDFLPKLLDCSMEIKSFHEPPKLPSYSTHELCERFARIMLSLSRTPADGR
Procedure, shortened: as §1

[4] = biological target: T3, USP28 (UniProt Q96RU2)
T3 sequence (whole entry): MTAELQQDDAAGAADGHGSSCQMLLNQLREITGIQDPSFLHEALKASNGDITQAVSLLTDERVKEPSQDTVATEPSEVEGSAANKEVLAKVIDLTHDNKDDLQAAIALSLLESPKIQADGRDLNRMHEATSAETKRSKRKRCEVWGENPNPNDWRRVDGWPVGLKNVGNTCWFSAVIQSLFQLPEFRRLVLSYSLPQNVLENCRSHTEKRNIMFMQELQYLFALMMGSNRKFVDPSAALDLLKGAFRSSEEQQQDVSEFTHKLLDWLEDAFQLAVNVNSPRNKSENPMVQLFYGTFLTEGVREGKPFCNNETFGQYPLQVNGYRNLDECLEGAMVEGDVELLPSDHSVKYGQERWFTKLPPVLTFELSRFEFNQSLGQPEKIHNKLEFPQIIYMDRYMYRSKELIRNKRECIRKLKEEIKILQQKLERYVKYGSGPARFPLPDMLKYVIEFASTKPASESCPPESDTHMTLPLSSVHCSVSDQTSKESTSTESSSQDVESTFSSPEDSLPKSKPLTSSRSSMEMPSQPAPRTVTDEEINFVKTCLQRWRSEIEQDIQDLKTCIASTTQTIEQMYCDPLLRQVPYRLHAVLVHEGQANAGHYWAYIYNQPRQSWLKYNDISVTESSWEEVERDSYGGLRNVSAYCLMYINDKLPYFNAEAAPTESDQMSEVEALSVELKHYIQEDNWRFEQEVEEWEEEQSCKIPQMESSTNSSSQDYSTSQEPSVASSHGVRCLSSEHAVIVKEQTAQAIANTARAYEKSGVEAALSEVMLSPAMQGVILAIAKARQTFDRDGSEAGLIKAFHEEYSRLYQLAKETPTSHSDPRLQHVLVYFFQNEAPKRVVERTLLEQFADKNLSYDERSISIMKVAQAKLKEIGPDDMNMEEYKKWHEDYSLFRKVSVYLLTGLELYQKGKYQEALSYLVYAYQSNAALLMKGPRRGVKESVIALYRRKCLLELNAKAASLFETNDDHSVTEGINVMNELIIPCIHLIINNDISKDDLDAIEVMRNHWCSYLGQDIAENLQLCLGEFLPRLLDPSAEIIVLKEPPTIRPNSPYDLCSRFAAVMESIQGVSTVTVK
Procedure, shortened: as §1

Measured: log2 ratio of Biotin-Ahx-Ub-VS probe labelling

Cc1cc(C(=O)NC2CCN(C(=O)CCl)CC2)no1
inactive: [1] -0.0463 | [2] -0.225 | [3] -0.417 | [4] -0.353
